The text below walks through data of PubChem BioAssay.

Unmarked numbers belong to inactive results. Activity calls are given as the source filed them.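 The calls were made as follows, unless noted: active = mean inhibition over 43.08%, the solvent-only control mean plus 3 SD; inactive = the rest.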

The target of experiment [1] is Nuclear receptor coactivator 3 (Homo sapiens) (UniProt Q9Y6Q9). In words: SRC3 coactivator transcriptional activity inhibitors, confirmation, cell-based, luminescence, quadruplicate (AID 588792).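 Also: 0% = DMSO treated cells and 100% = gossypol at 36 µM.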 Conditions: HEK293 GAL4-SRC3 luciferase reporter, at 3.6 µM, stronger effect = higher value.
Experiment [2] relates to transactivating tegument protein VP16 (Human herpesvirus 1), Gal4-VP16 luciferase reporter. The experiment is described as follows: VP16 transactivation inhibitors, counter-screen for SRC3 inhibitor project, cell-based, luminescence, high throughput (AID 588794; in the data active = inhibition above about 30%). The settings on record: mammalian cells, VP16-driven luciferase reporter luminescence; at 3.6 µM; stronger effect = higher value. (A counterscreen serves to expose hits that act by an unwanted route or on another target.)

In experiment [3] the target is Nuclear receptor coactivator 1 (Homo sapiens) (UniProt Q15788). The experiment is described as follows: SRC1 coactivator transcriptional activity inhibitors, confirmation, cell-based, luminescence, quadruplicate (AID 588820;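 active = mean inhibition above 46.68%, the untreated control wells mean plus 3 SD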;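 also: 0% = DMSO wells and 100% = gossypol 36 µM treated wells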). The settings on record: HEK293 GAL4-SRC1 luciferase reporter, at 3.6 µM, stronger effect = higher value.
The nature of experiment [4]: VP16 transactivation inhibitors, counter-screen for SRC1 inhibitor project, cell-based, luminescence, high throughput (AID 588824; in the data active = inhibition above about 25%). Conditions: cell-based VP16 transactivation luciferase luminescence; at 3.6 µM; stronger effect = higher value.
Experiment [5] is described as follows: StAR promoter reporter inhibitors, counter-screen for LRH-1 inverse agonist project, cell-based, luminescence, high throughput (AID 651611; in the data active = inhibition above about 28%). Conditions: StAR promoter luciferase reporter counterscreen, at 3.6 µM, stronger effect = higher value.
Experiment [6] addresses Nuclear receptor subfamily 5 group A member 2 (Homo sapiens) (UniProt O00482). The experiment is described as follows: LRH-1 (NR5A2) inverse agonists, retest, confirmation, cell-based, luminescence (AID 651613; in the data active = inhibition above about 42%;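 also: HEK293T cells co-transfected with LRH-1 and StAR promoter luciferase reporter; 0% = vehicle wells and 100% = parental cells lacking receptor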). The settings on record: cell-based LRH-1 luciferase reporter, inverse agonism; at 3.6 µM; stronger effect = higher value. (In general: In a reporter assay the amount or activity of a reporter protein is the signal.)

Experiment [7] concerns the target Steroidogenic factor 1 (Homo sapiens) (UniProt Q13285). The experiment is described as follows: SF1 (NR5A1) inverse agonists, counter-screen for LRH-1 inverse agonist project, cell-based, luminescence, high throughput (AID 651614; in the data active = inhibition above about 44%;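 also: cells cotransfected with StAR promoter reporter and SF1 expression vector; 0% = vehicle on cells with receptor and 100% = vehicle on cells lacking receptor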). Conditions: cell-based SF1 luciferase reporter, at 3.6 µM, stronger effect = higher value.
A short description of experiment [8]: VP16 transactivation reporter inhibitors, counter-screen for LRH-1 inverse agonist project, cell-based, luminescence, high throughput (AID 651615; in the data active = inhibition above about 33%). The settings on record: Gal4-VP16 luciferase reporter cells, at 3.6 µM, stronger effect = higher value.

Chain of Steroidogenic factor 1 (Homo sapiens) (Q13285 whole entry, looked up, the tested form may be a part): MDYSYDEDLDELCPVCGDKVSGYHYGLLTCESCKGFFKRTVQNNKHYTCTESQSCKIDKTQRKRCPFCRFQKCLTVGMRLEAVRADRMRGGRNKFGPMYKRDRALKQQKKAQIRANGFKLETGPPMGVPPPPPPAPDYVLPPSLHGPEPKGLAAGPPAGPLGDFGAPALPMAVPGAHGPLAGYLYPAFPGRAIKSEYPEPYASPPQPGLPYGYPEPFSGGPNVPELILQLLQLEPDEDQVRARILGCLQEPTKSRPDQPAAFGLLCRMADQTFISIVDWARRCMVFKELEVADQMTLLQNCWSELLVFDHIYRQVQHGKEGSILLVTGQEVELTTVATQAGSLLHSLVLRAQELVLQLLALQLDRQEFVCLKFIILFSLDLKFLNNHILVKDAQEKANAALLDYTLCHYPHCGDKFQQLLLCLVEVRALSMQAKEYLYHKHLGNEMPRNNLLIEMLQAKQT
Chain of Nuclear receptor subfamily 5 group A member 2 (Homo sapiens) (O00482 whole entry, looked up): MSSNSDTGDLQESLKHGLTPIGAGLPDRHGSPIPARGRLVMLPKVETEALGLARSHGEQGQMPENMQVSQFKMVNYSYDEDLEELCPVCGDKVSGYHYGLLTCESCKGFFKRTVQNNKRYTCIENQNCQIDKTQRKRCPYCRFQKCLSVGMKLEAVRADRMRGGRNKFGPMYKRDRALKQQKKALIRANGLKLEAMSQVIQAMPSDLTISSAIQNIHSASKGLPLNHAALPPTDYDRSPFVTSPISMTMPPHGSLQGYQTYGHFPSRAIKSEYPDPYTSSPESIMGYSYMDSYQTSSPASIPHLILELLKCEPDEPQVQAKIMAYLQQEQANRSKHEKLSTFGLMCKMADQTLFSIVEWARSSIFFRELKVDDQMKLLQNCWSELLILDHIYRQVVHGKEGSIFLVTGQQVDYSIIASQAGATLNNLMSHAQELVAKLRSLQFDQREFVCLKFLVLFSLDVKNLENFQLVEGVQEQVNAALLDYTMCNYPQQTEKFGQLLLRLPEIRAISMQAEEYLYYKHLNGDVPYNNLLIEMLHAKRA
Chain of Nuclear receptor coactivator 3 (Homo sapiens) (Q9Y6Q9 whole entry, looked up, the tested form may be a part): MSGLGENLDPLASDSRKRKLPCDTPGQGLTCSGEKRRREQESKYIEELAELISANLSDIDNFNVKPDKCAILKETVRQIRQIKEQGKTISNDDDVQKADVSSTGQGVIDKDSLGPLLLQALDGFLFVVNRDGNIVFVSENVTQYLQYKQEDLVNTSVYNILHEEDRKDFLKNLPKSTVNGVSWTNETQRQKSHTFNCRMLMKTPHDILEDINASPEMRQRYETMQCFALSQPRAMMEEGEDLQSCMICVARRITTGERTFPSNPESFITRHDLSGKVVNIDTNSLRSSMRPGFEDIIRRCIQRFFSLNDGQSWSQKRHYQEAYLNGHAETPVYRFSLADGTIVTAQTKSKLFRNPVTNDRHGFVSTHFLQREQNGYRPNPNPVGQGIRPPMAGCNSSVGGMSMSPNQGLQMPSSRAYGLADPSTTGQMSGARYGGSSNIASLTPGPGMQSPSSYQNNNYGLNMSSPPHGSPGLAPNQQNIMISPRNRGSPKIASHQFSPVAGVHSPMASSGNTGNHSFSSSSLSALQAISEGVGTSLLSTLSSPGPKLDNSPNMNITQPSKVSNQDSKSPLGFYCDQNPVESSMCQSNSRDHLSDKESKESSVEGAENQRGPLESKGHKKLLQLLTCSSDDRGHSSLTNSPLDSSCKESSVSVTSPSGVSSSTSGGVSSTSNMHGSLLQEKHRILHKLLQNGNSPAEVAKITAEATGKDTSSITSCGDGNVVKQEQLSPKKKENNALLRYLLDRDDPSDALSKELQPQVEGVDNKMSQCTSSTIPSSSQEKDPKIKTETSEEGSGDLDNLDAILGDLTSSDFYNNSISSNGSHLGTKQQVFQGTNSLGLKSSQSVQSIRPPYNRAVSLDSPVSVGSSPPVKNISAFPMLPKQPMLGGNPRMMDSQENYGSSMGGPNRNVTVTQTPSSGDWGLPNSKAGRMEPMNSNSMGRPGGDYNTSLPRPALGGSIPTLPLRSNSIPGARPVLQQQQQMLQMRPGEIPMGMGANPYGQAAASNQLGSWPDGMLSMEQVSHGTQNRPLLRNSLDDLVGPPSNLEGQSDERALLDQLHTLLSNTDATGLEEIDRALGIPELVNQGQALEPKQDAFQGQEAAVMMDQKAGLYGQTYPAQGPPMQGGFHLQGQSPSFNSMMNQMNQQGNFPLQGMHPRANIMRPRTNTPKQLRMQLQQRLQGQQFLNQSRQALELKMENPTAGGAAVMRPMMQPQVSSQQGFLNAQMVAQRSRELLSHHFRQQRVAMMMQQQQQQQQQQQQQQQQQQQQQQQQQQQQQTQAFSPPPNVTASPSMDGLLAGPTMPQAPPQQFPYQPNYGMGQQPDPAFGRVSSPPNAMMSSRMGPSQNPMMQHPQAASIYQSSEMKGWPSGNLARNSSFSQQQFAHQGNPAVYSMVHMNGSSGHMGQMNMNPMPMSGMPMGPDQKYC
Chain of Nuclear receptor coactivator 1 (Homo sapiens) (Q15788 whole entry, looked up, the tested form may be a part): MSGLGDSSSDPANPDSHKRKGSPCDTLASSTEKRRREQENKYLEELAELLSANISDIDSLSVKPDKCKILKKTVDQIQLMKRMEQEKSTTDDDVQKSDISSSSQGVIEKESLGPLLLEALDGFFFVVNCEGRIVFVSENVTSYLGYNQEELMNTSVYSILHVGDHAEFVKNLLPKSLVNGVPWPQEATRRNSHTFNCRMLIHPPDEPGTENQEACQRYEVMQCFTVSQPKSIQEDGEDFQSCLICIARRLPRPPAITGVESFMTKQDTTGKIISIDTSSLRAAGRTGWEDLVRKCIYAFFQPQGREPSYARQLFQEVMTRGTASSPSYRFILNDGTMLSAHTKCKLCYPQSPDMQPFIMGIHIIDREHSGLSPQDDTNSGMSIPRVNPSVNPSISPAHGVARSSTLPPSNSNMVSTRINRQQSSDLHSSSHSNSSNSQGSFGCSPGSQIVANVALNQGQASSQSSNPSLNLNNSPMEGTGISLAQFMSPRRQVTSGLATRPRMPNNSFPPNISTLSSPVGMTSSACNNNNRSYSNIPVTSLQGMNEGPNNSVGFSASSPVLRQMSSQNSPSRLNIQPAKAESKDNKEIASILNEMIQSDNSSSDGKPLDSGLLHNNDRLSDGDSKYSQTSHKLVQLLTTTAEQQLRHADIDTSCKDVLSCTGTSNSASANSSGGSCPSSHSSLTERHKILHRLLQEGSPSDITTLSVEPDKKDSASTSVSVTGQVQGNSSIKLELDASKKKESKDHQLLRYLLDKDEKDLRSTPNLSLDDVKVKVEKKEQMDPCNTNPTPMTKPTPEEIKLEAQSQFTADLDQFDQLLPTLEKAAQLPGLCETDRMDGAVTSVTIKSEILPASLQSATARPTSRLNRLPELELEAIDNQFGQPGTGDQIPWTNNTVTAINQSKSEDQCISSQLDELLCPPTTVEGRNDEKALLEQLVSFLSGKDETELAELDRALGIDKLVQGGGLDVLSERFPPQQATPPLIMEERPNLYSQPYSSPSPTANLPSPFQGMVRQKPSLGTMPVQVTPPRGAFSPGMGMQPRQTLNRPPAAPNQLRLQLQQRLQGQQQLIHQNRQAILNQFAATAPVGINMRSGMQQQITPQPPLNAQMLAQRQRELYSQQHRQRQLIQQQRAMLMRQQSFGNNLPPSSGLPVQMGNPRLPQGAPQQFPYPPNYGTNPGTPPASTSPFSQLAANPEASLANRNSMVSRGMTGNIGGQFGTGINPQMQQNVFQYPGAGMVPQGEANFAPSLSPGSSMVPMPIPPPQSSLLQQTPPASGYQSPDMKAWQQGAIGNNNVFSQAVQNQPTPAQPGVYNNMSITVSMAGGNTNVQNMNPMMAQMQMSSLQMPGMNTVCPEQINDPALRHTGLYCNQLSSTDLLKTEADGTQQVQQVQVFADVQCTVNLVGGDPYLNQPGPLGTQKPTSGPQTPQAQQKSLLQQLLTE

For orientation: inhibition means the percentage by which the read-out fell short of the control. Regarding `CCCCC[n+]1cccc2c3ccccc3ccc21`, the inhibition in experiment [1] is 39.9%; in experiment [2], 59% (active); in experiment [3], 30.7%; in experiment [4] it was 59% (active); in experiment [5], 51.5% (active); in experiment [6], 90% (active). The figures for the inhibition in experiment [7] and in experiment [8] were 81.5% (active) and 77% (active), respectively.
For the compound `NC(=O)c1cccc(-c2cnc(N)c(C(=O)c3cccnc3)n2)c1`, the inhibition in experiment [1] was 76.7% (active); in experiment [2], 49.5% (active); in experiment [3] it was 65.9% (active); in experiment [4] it was 48.5% (active); in experiment [5], 59.9% (active); in experiment [6], 72.6% (active). The inhibition was 67.2% (active) in experiment [7] and 72.7% (active) in experiment [8].
For the compound `CCOc1cc(/C=C2\CN(CC)C/C(=C\c3ccc(O)c(OCC)c3)C2=O)ccc1O`, the inhibition in experiment [1] is 65.4% (active); in experiment [2] it was 62.4% (active); in experiment [3], 4.46%; in experiment [4], 51.8% (active); in experiment [5] it was 47.3% (active); in experiment [6], 91.2% (active). Also, the inhibition in experiment [7] is 87.2% (active); in experiment [8] it was 82.6% (active).
On to `N=c1c2c(-c3ccccc3)c(-c3ccccc3)n(Cc3ccco3)c2ncn1CCO`, for which the inhibition in experiment [1] was 23.5%; in experiment [2] it was 54.5% (active); in experiment [3] it was 41%; in experiment [4], 56.2% (active); in experiment [5] it was 54.3% (active); in experiment [6] it was 64.8% (active). The inhibition is 64% (active) in experiment [7] and 74.8% (active) in experiment [8].
For the compound `CN(C)c1ccc(/C=C/c2ccc3ccccc3[n+]2C)cc1`, the inhibition was 62.3% (active) in experiment [1]; 74.5% (active) in experiment [2]; 32.4% in experiment [3]; 74.3% (active) in experiment [4]; 58.5% (active) in experiment [5]; 76.8% (active) in experiment [6]. Further, the inhibition in experiment [7] is 76.6% (active); in experiment [8], 70.9% (active).
On to `Cc1nn(Cc2ccc(C(=O)Nc3nccs3)cc2)c(C)c1Cl`, for which the inhibition is 21.7% in experiment [1]; 45.6% (active) in experiment [2]; 17.9% in experiment [3]; 43.8% (active) in experiment [4]; 46.8% (active) in experiment [5]; 62.3% (active) in experiment [6]. Besides, the inhibition in experiment [7] is 67% (active); in experiment [8], 64.6% (active).
